# Screening results deposited in PubChem by National Center for Advancing Translational Sciences (NCATS).
# HP1b binding inh: inhibitors of HP1-beta chromodomain binding to methylated histone tails; P83916; AlphaScreen HP1-beta / biotin-H3K9me3 peptide binding; Potency, µM (doses to about 114 µM), for inactives: top-dose activity change, negative = inhibition, actives largely listed as inhibitors; 390,000 compounds, 0.56% hits; further: nearly all actives have a fitted effect of over 70% in size
#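 Compound inhibition of the preformed complex between 50 nM HP1-beta and 50 nM biotinylated H3K9me3 peptide was read by AlphaScreen. Buffer was PBS pH 7.4 with 0.01% Tween-20. Incubations ran 30 min at room temperature, with 10 ug/mL donor/acceptor beads.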
# G9a inh: blocks human histone lysine methyltransferase G9a; G9a H3K9 monomethylation, AlphaScreen, 2 h; Potency, µM (series often up to 102 µM), for inactives: top-dose activity, negative = inhibition, most hits filed as inhibitors; 350,000 compounds, 8.8% hits; AID 504332; further: on the % scale 0 is the no-effect control and ±100 the full control effect; nearly all actives have a fitted effect of over 75% in size
#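 Chemiluminescent proximity detection of H3K9 monomethylation, read after 10 min bead incubation in the dark. Reaction: 20 nM G9a, 500 nM biotin-H3K9 peptide, 20 uM SAM cofactor, 2 h, room temperature, following 15 min enzyme-compound preincubation.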
# BAZ2B block: blocks human BAZ2B | Q9UIF8 | AlphaScreen BAZ2B-H3K14Ac peptide displacement | Potency, µM (top dose mostly 114 µM), without a hit: at the top dose activity change, negative = inhibition, actives largely listed as inhibitors | 360,000 compounds, 4.4% hits; further: on the % scale 0 is the no-effect control and ±100 the full control effect; nearly all actives have a fitted effect of over 60% in size
#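 In this displacement format the biotinylated H3(5-23) peptide acetylated at Lys14 serves as ligand at 50 nM, with BAZ2B at 50 nM in PBS pH 7.4 containing 0.01% Tween-20. Donor and acceptor beads are 10 ug/mL final.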
# Sfp PPTase inh: inhibitors of Bacillus subtilis Sfp phosphopantetheinyl transferase; Biochemical Sfp PPTase activity, qHTS; Potency, µM, inactives show largest response in the series, negative = inhibition, hits mostly inhibitors; 310,000 compounds, 3.5% hits;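 further: the enzyme is Sfp with the accession as filed and its product quenches rhodamine fluorescence; 0% = enzyme reaction without inhibitor and -100% = no enzyme wells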
#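 Fluorescence-quenching assay: 15 nM Sfp-PPTase preincubated 15 min at room temperature with compound, then 5 uM rhodamine-CoA and 12.5 uM BHQ-2-labelled YbbR peptide added. Fluorescence (ex 525/em 598 nm) read at start and after 30 min; difference gives rate.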
# JMJD2A Tudor inh: inhibitors of human JMJD2A Tudor domain; O75164; Potency, µM (highest dose often 114 µM), for the others: at the highest dose activity change, negative = inhibition, actives largely listed as inhibitors; 390,000 compounds, 4.4% hits; AlphaScreen JMJD2A-Tudor / H3K4me3 peptide binding; further: on the % scale 0 is the no-effect control and ±100 the full control effect; nearly all actives have a fitted effect of over 50% in size
# PLK1 PBD block: inhibitors of human PLK1 polo-box domain binding. Potency, µM, without a hit: max response, negative = inhibition, usual class: inhibitors. AID 720504. P53350. Plk1 PBD binding of FITC phosphopeptide, fluorescence polarization. 360,000 compounds, 2.8% hits; further: series mostly up to about 57 µM; on the % scale 0 is the no-effect control and ±100 the full control effect; nearly all actives have a fitted effect of over 65% in size
# Target sequence (P53350 whole entry, looked up, the tested form may be a part): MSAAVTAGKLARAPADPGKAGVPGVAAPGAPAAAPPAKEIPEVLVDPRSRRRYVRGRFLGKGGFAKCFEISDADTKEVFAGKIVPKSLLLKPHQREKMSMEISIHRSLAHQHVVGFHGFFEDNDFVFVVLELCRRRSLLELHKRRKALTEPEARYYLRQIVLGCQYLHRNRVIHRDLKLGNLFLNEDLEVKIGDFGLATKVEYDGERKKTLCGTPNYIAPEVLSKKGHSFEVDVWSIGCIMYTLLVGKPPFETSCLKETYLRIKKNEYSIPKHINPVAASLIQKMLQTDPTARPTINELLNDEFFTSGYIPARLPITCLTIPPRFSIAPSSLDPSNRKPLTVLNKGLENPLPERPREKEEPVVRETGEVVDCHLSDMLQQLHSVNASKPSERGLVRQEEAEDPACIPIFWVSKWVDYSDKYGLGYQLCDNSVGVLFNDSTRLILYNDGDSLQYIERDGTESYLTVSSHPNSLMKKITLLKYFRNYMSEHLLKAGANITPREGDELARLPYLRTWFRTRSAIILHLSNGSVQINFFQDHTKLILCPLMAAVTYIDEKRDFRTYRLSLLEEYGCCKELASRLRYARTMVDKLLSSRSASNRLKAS
# Starred values were filed as active, the others as inactive; ? = inconclusive; · = not tested or not shown; [ ] = dose if it differs, or a comment. Most compounds without a hit are left out; they make up all but 12% or so of the library. The call rests on the fitted dose curve; in most records, active means well fitted curve in the direction sought with a large enough effect; inconclusive means small, poorly fitted or top-dose-only effect, or another doubt; inactive means no such curve, though single readings can be large; an effect the other way counts as inactive or inconclusive. Potency means the concentration at half of the fitted maximal effect.
SMILES,HP1b binding inh,G9a inh,BAZ2B block,Sfp PPTase inh,JMJD2A Tudor inh,PLK1 PBD block
CCOC(=O)c1cccc(NC(=O)[C@H](CSCc2ccccc2)N2Cc3ccccc3C2=O)c1,26%,-35%[59 µM],-21%,·,-25%,·
O=C(c1ccc(-n2c(SCc3cccc(F)c3)nc3ccccc3c2=O)cc1)N1CCOCC1,17%,-9%[59 µM],-32%,-15%,40µM*,27µM*
COc1ccc(NC(=O)c2ccco2)c([N+](=O)[O-])c1,-12%,?,-39%,3%,-25%,3%
COc1cc(CNCc2cc(OC)c(OC)c(OC)c2)cc(OC)c1,?,·,?,-21%,20µM*,0%
COc1cccc(Nc2nc(-c3sc(C)nc3C)cs2)c1,-11%,·,?,-29%,?,-8%
Cc1c(NC(=O)c2ccc(C(C)(C)C)cc2)cccc1[N+](=O)[O-],14%,17%,2%,-4%,-12%,-1%
COc1ccc(-n2c(SCC(=O)Nc3ccc(C(=O)O)cc3)nnc2-c2ccccc2)cc1OC,47%,?,56µM*,15%,-18%,-12%
Cc1noc(C)c1NC(=O)Nc1cccc2c1O[C@H](CN(C)C(=O)Nc1ccc(C(F)(F)F)cc1)[C@@H](C)CN([C@H](C)CO)C2=O,41%,·,·,·,-8%,-8%
Cc1ccc(N2CCN(/N=C/c3ccccc3[N+](=O)[O-])CC2)cc1,?,7.9µM*,?,7%,?,-1%
COc1ccc(NC(=O)c2ccc(COc3ccccc3)o2)cc1,?,-4%[59 µM],-28%,-1%,?,11µM*
O=S(=O)(c1cccc(-c2cn3cccnc3n2)c1)N1CCCCCC1,51%,?,·,0%,-9%,-16%
CCOC(=O)N1CCN(C(=O)Cn2ncc3ccccc32)CC1,-6%,13%[59 µM],12%,8%,79µM*,30µM*
Cc1nc(NC(=O)c2ccc([N+](=O)[O-])cc2Cl)sc1C(=O)N(C)C,-22%,?,-28%,40µM*,?,19µM*
Cc1ccc(-n2c3c(cc(-c4nc(-c5ccc(Cl)cc5)cs4)c2=O)C(=O)CC(C)(C)C3)cc1C,47%,16µM*,-1%,·,15%,·
CC(C)(C)c1ccc(NC(=O)c2ccccc2)c([N+](=O)[O-])c1,?,?,?,-15%,50µM*,-15%
CCOC(=O)c1cc(C(=O)c2ccccc2O)cn2c(=O)c3c(C)c(C)sc3nc12,·,-129%[59 µM],?,45µM*,·,·
O=C(CCn1cnc2ccccc2c1=O)NCc1ccccc1Cl,20%[57 µM],-11%[59 µM],-2%,·,-23%,·
Cc1ccc2cc(C(c3nnnn3CC3CCCO3)N3CCc4ccccc4C3)c(=O)[nH]c2c1 (configuration not stated),16%,?,2%,10µM*,-34%,-21%
O=c1c2c3nc4ccccc4nc3n(-c3ccc4c(c3)OCCO4)c2ncn1C1CCCC1,42%,-5%[59 µM],·,6%,79µM*,-15%
Cc1ccc(N=Nc2c(C)[nH]n(C(N)=S)c2=O)cc1C,2%,2%[59 µM],7%,-20%,-9%,-17%
Clc1ccc(CN2CCCCCCC2)cc1Cl,-38%,?,-12%,-25%,28µM*,-3%
COc1ccc(C)cc1NC(=O)C(Cc1ccccc1)NS(=O)(=O)c1ccc(Br)s1 (configuration not stated),3%,4%[59 µM],-20%,·,-26%,·
N=c1n(CCN2CCCC2)c2ccccc2n1CC(O)c1ccc(Cl)c(Cl)c1 (configuration not stated),52%,?,-5%,-5%,?,24µM*
Cc1ccc(NC(=O)CSc2nnc(-c3cc4occc4n3C)n2-c2ccccc2C)c(Cl)c1,-6%,?,-31%,·,-29%,·
CCOC(=O)c1c(-c2ccccc2)oc2ccc(NS(=O)(=O)c3ccc(C(C)C)cc3)cc12,33%,6%[59 µM],1%,·,1%,·
SMILES,HP1b binding inh,G9a inh,BAZ2B block,Sfp PPTase inh,JMJD2A Tudor inh,PLK1 PBD block
O=C(O)c1cnn2cc(-c3[nH]ncc3[N+](=O)[O-])cnc12,4%,?,?,-26%,22µM*,-3%
Cc1cccc(S(=O)(=O)NC(=O)C2(C)CCN2C(=O)C2(c3ccc(Cl)cc3)CCC2)c1 (configuration not stated),·,·,·,·,·,-1%
COc1ccc(OC)c(C2N=C(N)Nc3nc4ccccc4n32)c1 (configuration not stated),21%,1%[59 µM],-15%,·,-12%,·
COC(=O)[C@@H](Cc1c[nH]c2ccccc12)NCc1ccc(B(O)O)cc1,46%,·,·,·,-28%,0%
O=C(CSc1oc(-c2cccs2)nc1S(=O)(=O)c1ccc(F)cc1)NCC1CCCO1 (configuration not stated),30%,45µM*,0%,-16%,-30%,-27%
COc1cccc(NC(=O)Cn2c(=O)n(Cc3ccc(C(=O)NCc4ccc(C)cc4)cc3)c(=O)c3ccccc32)c1,36%,4%[59 µM],-2%,·,17%,·
O=C(c1cnc2n(c1=O)CCS2)N1CCc2ccccc21,30%,-4%[59 µM],-5%,1%,-15%,-19%
Cc1ccc(C)c(-n2nnnc2SCC(=O)NCC2CCCO2)c1 (configuration not stated),35%,9%[59 µM],13%,·,8%,8%
c1ccc2oc(SCc3nc4ccccc4s3)nc2c1,270%,47%[59 µM],108%,-22%,155%,-12%
Cc1ccc2nc(N(CCCN(C)C)C(=O)COc3ccc(Cl)cc3)sc2c1,30%,?,·,89µM*,-29%,1%
Cc1ccc(/C=C/C(=O)N2CCCC(C(N)=O)C2)o1 (configuration not stated),14%,56µM*,15%,18µM*,-2%,1%
COc1ccc(OCCN(C)CC(=O)Nc2ccccc2SC)cc1,36%,2%,6%,9%,11%,1%
C[n+]1ccccc1Nc1cc([N+](=O)[O-])ccc1N,22%,11µM*,?,-10%,-7%,1%
CCOc1ccc(Cl)cc1C1CC(=O)Nc2cc(OC)c(OC)c(OC)c21 (configuration not stated),14%,3%[59 µM],3%,·,-8%,·
O=c1[nH]c(Nc2ccccn2)cc2ccccc12,28%,·,·,·,-4%,1%
